This note sets out measurements from ChEMBL document CHEMBL1961873, “Compounds: GSK PKIS; Assays: Nanosyn kinase panel” (2012).

Test [1] has as its target T1, Serine/threonine-protein kinase D2 (Homo sapiens) (UniProt Q9BZL6).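 Further: mean value of PRKD2 inhibition, from the GSK PKIS screening panel.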
T1 sequence (whole entry): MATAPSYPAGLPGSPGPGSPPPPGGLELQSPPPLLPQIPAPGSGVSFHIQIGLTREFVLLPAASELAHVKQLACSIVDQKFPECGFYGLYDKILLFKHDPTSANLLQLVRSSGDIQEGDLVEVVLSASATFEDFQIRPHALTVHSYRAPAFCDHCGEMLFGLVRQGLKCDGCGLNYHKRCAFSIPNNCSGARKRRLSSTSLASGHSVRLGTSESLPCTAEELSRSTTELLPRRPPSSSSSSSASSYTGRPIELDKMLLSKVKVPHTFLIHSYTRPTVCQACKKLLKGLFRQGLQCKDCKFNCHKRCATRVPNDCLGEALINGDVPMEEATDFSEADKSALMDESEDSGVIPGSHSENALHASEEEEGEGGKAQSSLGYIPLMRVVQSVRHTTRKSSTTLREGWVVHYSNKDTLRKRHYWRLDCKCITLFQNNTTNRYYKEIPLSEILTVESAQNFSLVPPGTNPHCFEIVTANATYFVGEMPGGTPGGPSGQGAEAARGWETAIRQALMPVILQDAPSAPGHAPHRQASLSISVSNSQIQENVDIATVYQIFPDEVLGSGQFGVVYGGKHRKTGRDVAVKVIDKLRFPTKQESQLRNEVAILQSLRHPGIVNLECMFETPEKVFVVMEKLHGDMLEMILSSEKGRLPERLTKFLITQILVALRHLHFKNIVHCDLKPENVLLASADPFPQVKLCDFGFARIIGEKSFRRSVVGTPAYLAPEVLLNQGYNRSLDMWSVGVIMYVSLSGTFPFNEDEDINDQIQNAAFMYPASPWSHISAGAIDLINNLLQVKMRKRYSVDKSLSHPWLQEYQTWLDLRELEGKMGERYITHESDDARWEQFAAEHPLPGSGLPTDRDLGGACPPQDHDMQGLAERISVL
To be noted: at 1 µM.

The target of test [2] is T2, Serine/threonine-protein kinase D3 (Homo sapiens) (UniProt O94806).
T2 sequence (whole entry): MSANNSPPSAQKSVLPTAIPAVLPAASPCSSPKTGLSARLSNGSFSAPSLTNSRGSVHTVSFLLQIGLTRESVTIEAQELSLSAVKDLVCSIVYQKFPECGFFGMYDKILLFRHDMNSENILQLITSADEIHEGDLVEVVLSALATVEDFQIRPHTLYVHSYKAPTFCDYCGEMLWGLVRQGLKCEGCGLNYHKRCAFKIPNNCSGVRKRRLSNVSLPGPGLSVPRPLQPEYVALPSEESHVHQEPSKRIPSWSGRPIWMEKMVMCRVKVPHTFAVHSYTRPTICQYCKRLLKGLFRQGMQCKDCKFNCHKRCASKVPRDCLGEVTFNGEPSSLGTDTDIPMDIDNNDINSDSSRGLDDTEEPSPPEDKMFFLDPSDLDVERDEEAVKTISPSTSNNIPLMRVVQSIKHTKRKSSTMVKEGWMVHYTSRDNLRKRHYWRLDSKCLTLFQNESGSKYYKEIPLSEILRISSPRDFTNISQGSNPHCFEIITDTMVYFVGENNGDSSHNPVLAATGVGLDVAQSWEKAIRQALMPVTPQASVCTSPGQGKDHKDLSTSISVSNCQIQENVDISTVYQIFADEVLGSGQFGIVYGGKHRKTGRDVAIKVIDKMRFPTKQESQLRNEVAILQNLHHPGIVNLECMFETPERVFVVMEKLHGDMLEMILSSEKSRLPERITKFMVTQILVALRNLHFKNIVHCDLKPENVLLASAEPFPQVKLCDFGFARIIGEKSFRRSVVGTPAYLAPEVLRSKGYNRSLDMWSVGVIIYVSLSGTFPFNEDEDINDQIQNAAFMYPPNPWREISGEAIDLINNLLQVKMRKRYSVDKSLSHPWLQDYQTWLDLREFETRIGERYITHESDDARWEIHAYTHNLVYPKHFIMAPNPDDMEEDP
To be noted: at 0.1 µM.

The target of test [3] is T2, Serine/threonine-protein kinase D3 (Homo sapiens). To be noted: at 1 µM.
Test [4] concerns the target T3, cGMP-dependent protein kinase 1 (Homo sapiens) (UniProt Q13976).
T3 sequence (whole entry): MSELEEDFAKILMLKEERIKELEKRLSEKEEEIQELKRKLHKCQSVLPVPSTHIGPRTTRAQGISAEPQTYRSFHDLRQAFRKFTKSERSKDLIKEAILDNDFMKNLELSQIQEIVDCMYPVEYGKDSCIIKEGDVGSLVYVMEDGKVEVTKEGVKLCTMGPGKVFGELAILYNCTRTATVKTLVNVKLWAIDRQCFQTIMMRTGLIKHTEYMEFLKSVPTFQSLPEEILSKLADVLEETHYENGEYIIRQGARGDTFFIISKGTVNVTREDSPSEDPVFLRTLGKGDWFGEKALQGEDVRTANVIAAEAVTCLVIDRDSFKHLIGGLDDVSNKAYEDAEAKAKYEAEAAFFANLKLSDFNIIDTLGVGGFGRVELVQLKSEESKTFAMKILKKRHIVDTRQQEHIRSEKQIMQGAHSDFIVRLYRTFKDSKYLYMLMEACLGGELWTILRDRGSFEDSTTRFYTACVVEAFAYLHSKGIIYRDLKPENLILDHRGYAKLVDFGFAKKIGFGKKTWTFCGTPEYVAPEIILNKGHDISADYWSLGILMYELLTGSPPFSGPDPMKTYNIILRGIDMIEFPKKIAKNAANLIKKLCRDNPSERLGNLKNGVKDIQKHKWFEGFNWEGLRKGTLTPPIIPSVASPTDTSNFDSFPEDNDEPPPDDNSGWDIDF
The conditions noted are these: at 0.1 µM.

For test [5], the target named is T3, cGMP-dependent protein kinase 1 (Homo sapiens). To be noted: at 1 µM.
For test [6], the target named is T4, cGMP-dependent protein kinase 2 (Homo sapiens) (UniProt Q13237).
T4 sequence (whole entry): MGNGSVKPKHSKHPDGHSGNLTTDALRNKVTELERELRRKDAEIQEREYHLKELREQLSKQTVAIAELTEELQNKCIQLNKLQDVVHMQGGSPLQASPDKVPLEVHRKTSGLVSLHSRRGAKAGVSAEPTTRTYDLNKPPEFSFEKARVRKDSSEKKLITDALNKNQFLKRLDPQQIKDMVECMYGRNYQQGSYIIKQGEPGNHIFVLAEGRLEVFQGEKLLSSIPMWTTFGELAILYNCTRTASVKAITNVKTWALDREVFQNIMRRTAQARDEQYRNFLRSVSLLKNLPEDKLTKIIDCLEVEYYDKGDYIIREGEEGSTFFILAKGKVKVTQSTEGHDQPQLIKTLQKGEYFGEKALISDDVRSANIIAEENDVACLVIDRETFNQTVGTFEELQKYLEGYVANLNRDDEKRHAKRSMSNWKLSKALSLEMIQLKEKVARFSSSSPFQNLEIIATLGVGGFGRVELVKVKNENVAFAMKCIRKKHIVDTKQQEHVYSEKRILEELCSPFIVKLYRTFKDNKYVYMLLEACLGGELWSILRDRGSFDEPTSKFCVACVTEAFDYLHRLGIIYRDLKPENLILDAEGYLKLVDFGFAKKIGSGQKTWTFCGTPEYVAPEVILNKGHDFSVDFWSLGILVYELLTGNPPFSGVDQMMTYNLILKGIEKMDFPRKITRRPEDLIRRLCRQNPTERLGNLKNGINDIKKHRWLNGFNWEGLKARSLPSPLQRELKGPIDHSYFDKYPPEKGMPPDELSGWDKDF
To be noted: at 0.1 µM.

The target of test [7] is T4, cGMP-dependent protein kinase 2 (Homo sapiens). The conditions noted are these: at 1 µM.
In test [8] the target is T5, cAMP-dependent protein kinase catalytic subunit PRKX (Homo sapiens) (UniProt P51817).
T5 sequence (whole entry): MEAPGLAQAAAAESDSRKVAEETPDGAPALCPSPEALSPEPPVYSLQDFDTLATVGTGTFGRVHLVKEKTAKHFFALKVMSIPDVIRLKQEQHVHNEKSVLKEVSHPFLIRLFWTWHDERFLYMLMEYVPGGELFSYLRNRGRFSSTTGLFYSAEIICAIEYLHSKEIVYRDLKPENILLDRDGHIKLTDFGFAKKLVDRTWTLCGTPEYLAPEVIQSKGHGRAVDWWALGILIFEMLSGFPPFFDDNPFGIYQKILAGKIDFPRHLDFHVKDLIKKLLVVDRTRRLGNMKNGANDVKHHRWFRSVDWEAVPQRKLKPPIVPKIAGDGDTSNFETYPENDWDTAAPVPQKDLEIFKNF
The conditions noted are these: at 0.1 µM.

Test [9] has as its target T5, cAMP-dependent protein kinase catalytic subunit PRKX (Homo sapiens). To be noted: at 1 µM.
Test [10] has as its target Rho-associated protein kinase 1 (Homo sapiens) (UniProt Q13464). To be noted: at 0.1 µM.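 Further: values are mean percent inhibition of ROCK1.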

Chain of Rho-associated protein kinase 1 (Homo sapiens) (Q13464 2-1354 limits assumed): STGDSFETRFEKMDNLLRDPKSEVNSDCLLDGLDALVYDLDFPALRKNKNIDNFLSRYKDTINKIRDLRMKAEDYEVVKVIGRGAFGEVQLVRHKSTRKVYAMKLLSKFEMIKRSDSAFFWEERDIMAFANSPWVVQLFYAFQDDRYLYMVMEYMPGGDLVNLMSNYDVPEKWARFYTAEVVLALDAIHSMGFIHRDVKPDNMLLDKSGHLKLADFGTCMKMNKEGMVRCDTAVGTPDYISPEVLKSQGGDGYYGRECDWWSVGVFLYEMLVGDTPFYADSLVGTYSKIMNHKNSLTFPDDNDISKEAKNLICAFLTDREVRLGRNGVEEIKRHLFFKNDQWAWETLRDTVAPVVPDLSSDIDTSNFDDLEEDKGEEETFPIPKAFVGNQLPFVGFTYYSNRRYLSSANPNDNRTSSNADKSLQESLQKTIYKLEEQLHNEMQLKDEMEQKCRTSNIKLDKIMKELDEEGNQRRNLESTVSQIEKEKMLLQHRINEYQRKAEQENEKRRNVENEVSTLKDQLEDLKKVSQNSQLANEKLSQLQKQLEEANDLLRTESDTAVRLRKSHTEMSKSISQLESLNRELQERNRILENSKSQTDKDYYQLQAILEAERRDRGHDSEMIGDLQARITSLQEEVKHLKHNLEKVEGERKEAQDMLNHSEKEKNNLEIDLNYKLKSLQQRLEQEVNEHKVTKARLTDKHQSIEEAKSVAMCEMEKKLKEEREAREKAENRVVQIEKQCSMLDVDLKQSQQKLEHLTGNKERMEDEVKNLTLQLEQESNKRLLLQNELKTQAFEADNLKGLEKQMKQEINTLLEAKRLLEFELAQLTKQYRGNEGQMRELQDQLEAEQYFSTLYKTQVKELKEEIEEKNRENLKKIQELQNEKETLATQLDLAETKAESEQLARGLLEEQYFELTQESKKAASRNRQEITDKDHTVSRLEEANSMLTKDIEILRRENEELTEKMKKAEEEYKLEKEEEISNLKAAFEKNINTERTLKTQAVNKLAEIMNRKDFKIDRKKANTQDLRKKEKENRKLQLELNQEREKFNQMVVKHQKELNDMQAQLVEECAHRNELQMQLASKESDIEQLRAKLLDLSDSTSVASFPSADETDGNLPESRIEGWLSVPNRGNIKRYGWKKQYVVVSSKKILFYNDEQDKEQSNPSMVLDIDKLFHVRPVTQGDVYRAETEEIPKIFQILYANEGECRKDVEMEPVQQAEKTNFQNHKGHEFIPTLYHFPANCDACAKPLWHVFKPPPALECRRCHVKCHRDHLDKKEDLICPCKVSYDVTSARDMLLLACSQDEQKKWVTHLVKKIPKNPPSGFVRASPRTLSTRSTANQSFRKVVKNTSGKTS

In the case of `COc1cc(N2CCN(C(C)C)CC2)ccc1Nc1nc(Nc2ccc(F)cc2C(N)=O)c2cc[nH]c2n1`, the inhibition (as a rule, the change of the read-out against control, counted positive when it falls) is 83.9% in [1]; 38.8% in test [2]; 79.8% in test [3]; 11.5% in test [4]; 55% in [5]; 6% in test [6]. Moreover, the inhibition worked out at 25.4% in test [7], 5.37% in test [8], 5.35% in test [9] and 1.79% in [10].
On to `COc1cc2ncn(-c3cc(OCc4ccccc4C(F)(F)F)c(C(=O)N(C)C)s3)c2cc1OC`, for which the inhibition in test [1] is 1.88%; in test [2], 0.07%; in test [3] it was -0.01%; in test [4] it was -0.43%; in [5], 0.77%; in [6], -0.41%. In addition, the inhibition in test [7] was 0.43%; in test [8], -0.01%; in test [9], -0.4%; in test [10], -0.15%.
Consider `O=C(O[C@H]1CN[C@H](C#Cc2cc3ncnc(Nc4ccc(Cc5ccccc5)cc4)c3s2)C1)N1CCOCC1`, for which the inhibition in [1] was 1.56%; in test [2], 1.99%; in [3] it was 1.5%; in test [4], 3.46%; in test [5] it was 3.85%; in test [6], 4.54%. Besides, the inhibition in [7] was 3.68%; in [8], 3.27%; in test [9], 3.94%; in test [10], 2.02%.
Take `CN1CCC(n2cnc(-c3ccc(F)cc3)c2-c2ccnc(N)n2)CC1`: the inhibition in [1] came to 16.4%; in [2], 2.68%; in test [3], 17.3%; in test [4], 0.5%; in test [5] it was 9.09%; in test [6] it was 2.99%. In addition, the inhibition is 30.7% in [7], 0.51% in test [8], 1.95% in [9] and -0.08% in [10].
For the molecule `CC(C)COC(=O)c1ccc2c(c1)/C(=C/Nc1ccc(S(N)(=O)=O)cc1)C(=O)N2`, the inhibition is 62.1% in test [1]; 1.74% in test [2]; 46.3% in test [3]; 4.93% in [4]; 14.3% in test [5]; 11% in test [6]. Moreover, the inhibition in test [7] amounted to 54.4%; in [8] it was 6.36%; in test [9], 13.5%; in test [10] it was 4.52%.
As to `NC(=O)c1sc(-n2cnc3ccc(C(F)(F)F)cc32)cc1OCc1ccccc1Br`, the inhibition was 4.08% in test [1]; 4.03% in test [2]; 3.94% in test [3]; 3.55% in test [4]; 8.39% in test [5]; 2.01% in [6]. In addition, the inhibition turned out to be 5.42% in [7], 3.81% in test [8], 8.33% in test [9] and 0.45% in test [10].
As for `CNC(=O)c1cncc(/C=C/c2ccccc2Cl)c1`, the inhibition was -1.08% in test [1]; 0.25% in [2]; -0.83% in test [3]; 1.15% in test [4]; 2.29% in test [5]; 2.05% in test [6]. Also, the inhibition in test [7] stood at 2.68%; in test [8], 1.22%; in [9], 2.62%; in test [10], 0.5%.
Turning to `c1ccc(COc2ccc(Nc3ncnc4ccc(-c5ccco5)cc34)cc2)cc1`, the inhibition in [1] was 2.58%; in test [2] it was 1.12%; in [3] it was 1.43%; in test [4], -0.44%; in test [5], 0.71%; in [6], 0.02%. The inhibition in test [7] is 1.35%; in test [8], 2.22%; in [9] it was 0.89%; in test [10] it was 0.21%.
Regarding `Nc1nc(-c2ccc(F)cc2)c(-c2ccc3ncccc3n2)s1`, the inhibition worked out at 51.9% in [1]; 8.64% in test [2]; 41.8% in test [3]; 0.69% in [4]; 4.97% in test [5]; 2.78% in test [6]. Moreover, the inhibition is 4.3% in [7], 2.61% in test [8], 3.14% in test [9] and 0.86% in test [10].
